Assay outcomes (PubChem BioAssay)
Hits are enriched below; roughly 2.3% of the tested compounds scored in any of these assays.
YB-1 expr inh: inhibitors of YB-1 gene expression, primary screen, cell-based, fluorescence | U2OS, qRT-PCR YB-1 vs CDIP delta delta Cp, 16 h; active compounds read high; zero = DMSO, each unit about twofold | delta delta Cp (YB-1 minus CDIP) (no concentration beside the values) | 30,000 compounds, 0.37% hits | AID 434959, 2010;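 active = delta delta Cp rounded down to an integer at or above 3, about 3 SD of DMSO wells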;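 also: higher means less YB-1 transcript or more CDIP transcript relative to DMSO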
PD-1 reverse act: activators reversing PD-1 mediated T-cell inhibition, primary screen, luminescence, primary human CD4 T cells, PD-L1 beads; AID 2316, 2010; CellTiter-Glo 96 h; 29,000 tested, under 10 active; activation, % (test concentration not listed); call rule not given here;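 also: 0% = median vehicle wells and 100% = positive control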
U2OS ROS induce: ROS inducers in U2OS cancer cells, primary screen, cell-based, H2DCF-DA fluorescence | ROS induction (% of piperlongumine), % at 10 µM | U2OS ROS induction | 46,000 compounds, 2% hits; in the data active = ROS induction above about 79%, passing the limit was not always enough;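 also: 0% = DMSO vehicle median and 100% = reference compound median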
* marks the source's active call; other numbers are inactive results; . = not tested or not shown.

SMILES	YB-1 expr inh	PD-1 reverse act	U2OS ROS induce
CC(=O)Oc1ccc2cc(-c3nc(-c4ccccc4)c(C)s3)c(=O)oc2c1	.	.	12
COc1cc(C(=O)OC[C@@]2(O)CO[C@H](OC3C(CO)OC(OC(C)/C=C/C4(O)C(C)CC(O)CC4(C)C)C(O)C3O)[C@@H]2O)cc(OC)c1O (stereo not given in full)	3.5*	0	-6
CSc1sc(-c2ccnc(SCC(=O)C(C)(C)C)n2)c2c1C(=O)CC(C)(C)C2	-0.32	0	139*
Cc1ccc2nc(C(F)(F)F)[nH]c2c1	.	.	-14
CC1CN(C(=O)Nc2ccc(Cl)cc2)c2ccccc2O1 (stereo not given)	.	.	-10
C[C@H](CO)N1C[C@H](C)[C@H](CN(C)S(=O)(=O)c2cccc(F)c2)Oc2ncc(-c3cccc(C(F)(F)F)c3)cc2C1=O	0.074	.	31
CCc1ccccc1NC(=O)C(C)n1nc([N+](=O)[O-])c(Br)c1C (stereo not given)	.	-3	111*
CN(Cc1ccccc1)C(=O)CSc1nc(NCc2ccc(Cl)cc2)c2ccccc2n1	.	.	22
C=C1C(=O)O[C@H]2C1CCC(C)=C1C(=O)C=C(C)[C@@H]12 (stereo not given in full)	0.12	1	72
C[C@@H]1CCCCO[C@H](CN(C)Cc2ccc(C(F)(F)F)cc2)[C@@H](C)CN([C@H](C)CO)C(=O)c2cc(NC(=O)Nc3ccccc3)ccc2O1	0.084	-4	137*
CCc1cccc(NC(=O)C2c3ccccc3Oc3ccccc32)c1	.	.	-16
CCN(CC)c1ncc2c(NCc3ccccc3)nc(SCc3ccccc3)nc2n1	0.41	-2	129*
CCC(Sc1nc(C)cc(C)n1)C(=O)Nc1ccc(-c2nc3ccc(C)cc3s2)cc1 (stereo not given)	.	-1	-4
Cc1noc(C)c1S(=O)(=O)N(C)C[C@H]1Oc2c(NC(=O)c3ccc(-c4nccs4)cc3)cccc2C(=O)N([C@H](C)CO)C[C@H]1C	-0.27	1	106*
Cn1nnc2cc(NC(=O)NCCO)ccc21	.	-3	-19
CCCn1c2ccccc2c2nnc(SCCC(=O)O)nc21	.	-6	44
C[C@@H]1CCCCO[C@@H](CN(C)S(=O)(=O)c2cccs2)[C@@H](C)CN([C@H](C)CO)C(=O)c2cc(NS(=O)(=O)c3ccc(Cl)cc3)ccc2O1	-0.55	-5	71
Cc1nc2n(Cc3ccccc3)c3ccccc3n2c1C(=S)Nc1ccccc1	.	.	20
C[C@H]1CN([C@@H](C)CO)C(=O)Cc2cc(NC(=O)Cc3cn(C)c4ccccc34)ccc2O[C@H]1CN(C)C(=O)Nc1ccc(C(F)(F)F)cc1	-0.42	-1	100*
C[C@H]1CN([C@@H](C)CO)C(=O)Cc2cc(NC(=O)Cc3ccccc3)ccc2O[C@H]1CN(C)C(=O)Nc1ccccc1	-0.09	0	8
CCCN(CCC)S(=O)(=O)c1ccc(C(=O)Nc2ccc3sc(SC)nc3c2)cc1	.	.	168*
COCCOC(=O)N1C(=O)[C@@]2(c3ccccc31)[C@H](c1ccccc1OCCO)N1[C@H](c3ccccc3)[C@H](c3ccccc3)OC(=O)[C@H]1[C@@H]2C(=O)NC[C@H](O)c1ccccc1	-0.49	.	348*
O=C(Nc1ccc(C(F)(F)F)cc1)c1ccc2c(c1)CCO2	.	.	-3
C[C@H](CO)N1C[C@H](C)[C@H](CN(C)Cc2cccc(C(F)(F)F)c2)Oc2ncc(-c3cccc(F)c3)cc2C1=O	0.12	.	49
C[C@@H]1CN([C@H](C)CO)C(=O)c2cccc(NS(C)(=O)=O)c2O[C@H]1CN(C)Cc1ccc(-c2ccccc2)cc1	-0.48	0	2
SMILES	YB-1 expr inh	PD-1 reverse act	U2OS ROS induce
C[C@H](CO)N1C[C@H](C)[C@H](CN(C)C(=O)Nc2cccc3ccccc23)Oc2ncc(-c3ccc(F)cc3)cc2C1=O	0.34	.	3
Cc1oc2c(c1C(=O)NC1CCCC1)C(=O)c1ccccc1C2=O	0.76	-4	102*
Nc1nc(SCC(=O)NCC2CCCO2)[nH]c(=O)c1-c1ccccc1 (stereo not given)	.	2	4
CC1(C)CCc2cc(-c3ccn(S(=O)(=O)c4cccc(C(F)(F)F)c4)n3)ccc2O1	0.014	1	14
CCOc1ccccc1NC(=O)CN1C(=O)c2cccc3cccc1c23	.	0	-1
C=C1C2=C(O[C@H](/C(C)=C/C(C)CC(C)CC)[C@@H](O)[C@@H]2O)C(=O)N1OC (stereo not given in full)	-0.38	0	149*
O=c1c2ccccc2nc(SCc2ccc(Cl)cc2)n1CC1COc2ccccc2O1 (stereo not given)	.	.	-14
CC1(C)Cc2nc(-c3ccccc3)nc(SCC(=O)Nc3cccc(C(F)(F)F)c3)c2CO1	.	-1	24
COc1ccc(NC(=O)C2(C)c3ccccc3-c3ccccc32)cc1	.	.	-3
C[C@@H]1CN([C@H](C)CO)C(=O)c2cc(NC(=O)C3CCCCC3)ccc2O[C@H]1CN(C)S(=O)(=O)c1cn(C)cn1	-0.2	0	-8
Cc1c(Cl)cccc1NC(=O)CSc1nnc(-c2ccc(NC(=O)c3ccccc3Br)cc2)n1C	.	0	46
O=S(=O)(NCC(Nc1ccccc1)c1ccccc1)c1ccccc1 (stereo not given)	.	.	2
Cc1noc(C)c1S(=O)(=O)Nc1ccc2c(c1)CC(=O)N([C@@H](C)CO)C[C@H](C)[C@H](CN(C)CC1CCCCC1)O2	0.0078	1	0
CC(C)(C)NC(=O)c1ccc2c3c(onc13)-c1ccccc1C2=O	-0.49	-6	245*
COc1ccc(OCC(=O)Nc2ccc(-c3nc4cc(C)ccc4o3)cc2)cc1	.	1	9
C[C@@H]1CCCCO[C@H](CN(C)C(=O)CCC(F)(F)F)[C@@H](C)CN([C@H](C)CO)C(=O)c2cc(N(C)C)ccc2O1	9.9*	.	4
CCOc1cc(/C=C2/SC(=N)N(c3nccs3)C2=O)ccc1OCCN1CCOCC1	-0.16	-49	96*
C[C@H]1CN([C@@H](C)CO)C(=O)c2cccc(NS(=O)(=O)c3ccc(F)cc3)c2O[C@@H]1CN(C)Cc1ccc(-c2ccccc2)cc1	0.29	0	105*
COc1ccc(NC(=O)N(C)C[C@H]2Oc3ccc(NC(=O)NC4CCCCC4)cc3CC(=O)N([C@H](C)CO)C[C@H]2C)cc1	0.012	-1	83*
C[C@H](CO)N1C[C@H](C)[C@H](CN(C)C(=O)Nc2ccc3c(c2)OCO3)Oc2ncc(C#CC(C)(C)O)cc2C1=O	-0.26	.	6
COc1ccc(S(=O)(=O)Nc2ccc3c(c2)CC(=O)N([C@H](C)CO)C[C@@H](C)[C@H](CN(C)CC2CC2)O3)cc1	3.2*	1	12
O=C(c1ccco1)N1N=C2c3ccccc3CCC2C1c1ccc(F)cc1 (stereo not given)	-0.013	0	85*
COc1cc2c(cc1NC(=O)Cc1ccccc1[N+](=O)[O-])oc1ccccc12	.	2	.
